Screening data: PubChem BioAssay, National Center for Advancing Translational Sciences (NCATS)
Hits are enriched below; roughly 19% of the tested compounds scored in any of these assays.
TDP1 cell noCPT – qHTS for Inhibitors of human tyrosyl-DNA phosphodiesterase 1 (TDP1): qHTS in cells in absence of CPT. DT40 Tdp1-/- hTDP1 cells, no CPT, ATP luminescence, 48 h. Potency, µM (series often up to 46.2 µM), for the others: at the top dose activity change, negative = growth inhibition, hits mostly inhibitors. 15% of 420,000 active; also: potency is read from the fitted curve at half-maximal effect; nearly all actives have a fitted effect of over 55% in size
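Luminescent ATP content (CellTiter-Glo) served as the growth readout. Knockout chicken DT40 cells expressing human TDP1 were exposed to compounds without camptothecin for a minimum 48 hr at 37 °C.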
DT40 TDP1 CPT – DT40-hTDP1 cell growth loss with CPT; chicken DT40 Tdp1-/-;hTDP1 cells + 20 nM CPT, ATP luminescence, 48 h; Potency, µM (titrated, usually from 46.2 µM), without a hit: top-dose activity change, negative = growth inhibition, usual class: inhibitors; 12% of 420,000 active; AID 686979; also: potency is read from the fitted curve at half-maximal effect; nearly all actives have a fitted effect of over 55% in size
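Chicken DT40 Tdp1-/- cells stably complemented with human TDP1 were seeded at 400 cells/well in medium containing 20 nM camptothecin, exposed to pin-transferred compounds, and grown at 37 °C for at least 48 hr. Viability was read as ATP luminescence.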
IL-1B inflam inh – inflammasome signaling inhibition, IL-1 beta readout | activity change, % at 57.5 µM | THP-1 LPS/ATP IL-1B secretion, AlphaLISA, 16 h; stronger effect = lower value | 4.7% of 360,000 active | AID 743279; in the data active = activity change below about -50%; inconclusive = mostly about -30% to -49%
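THP-1 cells pretreated 1 hr with compounds (up to 57.5 uM final), then stimulated with LPS (250 ng/mL final) plus ATP (1.25 mM final); secreted IL-1B measured by AlphaLISA after 16 hr, decreased signal indicating inhibition.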
HT1080NT lethal – kills 2HG-producing HT-1080-NT fibrosarcoma cells; HT-1080-NT fibrosarcoma viability, CellTiter-Glo ATP luminescence, 48 h; Potency, µM (highest dose often 46.1 µM), inactives show at the top dose activity, negative = less viability, usual class: cytotoxic; 1.6% of 360,000 active; AID 686970;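 also: NT is the 2HG producing partner of a matched IDH1 knockdown line; potency is read from the fitted curve at half-maximal effect; 0% = DMSO-treated cells and -100% = media-only wells without cells; nearly all actives have a fitted effect of over 55% in size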
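Toxicity toward the 2HG-producing NT line was scored as %Activity, normalised to DMSO and no-cell wells, from CellTiter-Glo luminescence after 48 hours' treatment.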
HT1080 IDH1KD tx – HT-1080 IDH1 knockdown cell toxicity (counter line). HT-1080 IDH1 knockdown viability, ATP luminescence, 48 h. Potency, µM (top dose mostly 46.1 µM), for inactives: top-dose activity, negative = toxicity, usual class: cytotoxic. 2% of 360,000 active;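 also: potency is read from the fitted curve at half-maximal effect; 0% = DMSO wells and -100% = cell-free medium wells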
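Using the IDH1-knockdown HT-1080 line run in the same batch and compound series as the NT line, viability after 48 h at 37 °C was determined by CellTiter-Glo luminescence and expressed as % activity.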
ELG1 repair inh – inhibitors of ELG1-dependent DNA repair in HEK293T cells; Potency, µM (highest dose often 46.1 µM), inactives show at the top dose activity change, negative = inhibition, actives largely listed as inhibitors; AID 504467; HEK293T ELG1-luciferase reporter, luminescence, 16 h; DNA damage induced by 5-fluorouridine; 2.3% of 330,000 active; also: potency is read from the fitted curve at half-maximal effect; nearly all actives have a fitted effect of over 55% in size
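HEK293T cells expressing luciferase-tagged ELG1 (2,000/well) received 5-Fluorouridine plus compound or DMSO for 16 hr at 37 °C. Luciferase was read by ONE-Glo luminescence after 30 min at room temperature.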
The depositor's hits bear a star; ? = inconclusive; . = no result given; [ ] = another dose, or the depositor's remark. Unless noted, calls follow the shape of the dose curve; as a rule, active = well fitted curve in the direction sought with a large enough effect; inconclusive = small, poorly fitted or top-dose-only effect, or another doubt; inactive = no such curve, though single readings can be large; an effect the other way counts as inactive or inconclusive. Unless noted, % is scaled to controls: 0 for no effect and ±100 for the full control effect.

SMILES	TDP1 cell noCPT	DT40 TDP1 CPT	IL-1B inflam inh	HT1080NT lethal	HT1080 IDH1KD tx	ELG1 repair inh
Cc1nc2cc(-c3ccccc3)nn2c(C)c1CCC(=O)N1CCN(c2ccccc2)CC1	?	-27%	0	-8%	6%	?
C=CCC[C@@H](CCCCC)OC(=O)/C=C/[C@H](O)[C@@H](O)C[C@@H](O)CC=C	16µM*	?	-6	?	?	.
Cc1ccc(C)c(Cn2c(=O)n(Cc3ccc4c(c3)OCO4)c(=O)c3oc4ccccc4c32)c1	-13%	-6%	.	.	.	.
COc1cc(C2SC[C@H]3C(=O)N(c4ccccc4)C(=O)N23)cc(OC)c1OC (stereo partly specified)	?	-26%	.	.	.	.
CCCSc1nc(NCc2ccco2)c2c3c(sc2n1)COC(C)(C)C3	?	-24%	5	2%	-1%	-19%
CC(C)(C)c1cc[n+](C2=C([O-])c3ccccc3C(=O)/C2=N\S(=O)(=O)c2ccccc2)cc1	23µM*	?	.	?	21µM*	15µM*
CCOC(=O)C1CCCN(CC(=O)Nc2c(C(=O)OC)[nH]c3ccccc23)C1 (stereo unspecified)	?	-20%	38	0%	-7%	-25%
Cc1ccc(S(=O)(=O)NC(C)(C)CN2CCC(Cc3ccccc3)CC2)cc1	18µM*	16µM*	?	?	?	?
S=C(NCc1ccco1)NC1CCCc2ccccc21 (stereo unspecified)	?	?	-4	-17%	-13%	-17%
CCN(CC)Cc1cc(Nc2c3ccccc3nc3c4ccccc4n(C)c23)cc(CN(CC)CC)c1O	5.8µM*	2.6µM*	-113*	18µM*	?	.
COc1cccc(Nc2nc(C(N)c3ccccc3)cs2)n1 (stereo unspecified)	12µM*	9.2µM*	-71*	?	?	.
COc1ccc2nc3n(c(=O)c2c1)-c1ccc(Cl)cc1C(=O)NC3Cc1ccc(O)cc1 (stereo unspecified)	-11%	-1%	16	6%	1%	.
COC(=O)c1ccc(CSc2nc3c(c(=O)[nH]2)CCC3)cc1	21µM*	?	27	15%	23%	.
COc1ccc(N(CC(=O)N2CCN(Cc3ccccc3)CC2)S(=O)(=O)c2ccccc2)cc1	?	?	-7	4%	0%	0%
Cc1ccc(CNc2ccc3cc(S(=O)(=O)N4CCCCC4)ccc3n2)cc1	10µM*	10µM*	.	.	.	.
COc1cccc(N2CCN(C(=O)c3ccc(CS(=O)c4cccc(Cl)c4)o3)CC2)c1 (stereo unspecified)	0.52µM*	0.52µM*	.	.	.	.
COc1ccccc1N(C)S(=O)(=O)c1ccc(Cl)c(C(=O)Nc2ccccc2N2CCOCC2)c1	1.5µM*	3.7µM*	29	-7%	-6%	.
Cc1cc(C(=O)N/N=C/c2ccc([N+](=O)[O-])s2)c2ccccc2n1	15µM*	26µM*	-79*	?	?	21µM*
Cc1ccc(S(=O)(=O)N/N=C\c2ccc([N+](=O)[O-])o2)cc1C	?	18µM*	-23	16%	0%	-5%
C/C(=N\NC(=O)c1cc(-c2ccncc2)nc2ccccc12)c1ccc(N2CCOCC2)cc1	?	?	12	21µM*	10µM*	-4%
Cc1cc(/C([O-])=C(/C(=S)Nc2ccc(F)cc2)[n+]2ccccc2)c(C)n1Cc1ccccc1Cl	23µM*	21µM*	3	0%	3%	-6%
COc1ccc(-c2nnc3sc(-c4ccccn4)nn23)cc1	.	.	.	.	.	-1%
CC(C)(C)OC(=O)N1CCC(NC(=O)c2nc[nH]c2C(=O)NC2CCN(C(=O)OC(C)(C)C)CC2)CC1	?	?	-12	3%	-4%	?
COCC1CCN(Cc2c(C(=O)N3CCc4ccccc4C3)nc3ccc(Cl)cn23)C1 (stereo unspecified)	?	?	27	-1%	1%	-4%
Cc1nnc(N/N=C/c2cc([N+](=O)[O-])c(N3CCC(C)CC3)cc2N2CCC(C)CC2)n1N	?	-22%	-68*	-5%	-18%	?
SMILES	TDP1 cell noCPT	DT40 TDP1 CPT	IL-1B inflam inh	HT1080NT lethal	HT1080 IDH1KD tx	ELG1 repair inh
COc1ccc(CCN(C)CC(O)COC(c2ccc(F)cc2)c2ccc(F)cc2)cc1OC (stereo unspecified)	?	16µM*	-92*	23µM*	?	?
O=C(Nc1ccc2oc(-c3ccccc3)nc2c1)c1ccc2c(c1)OCCO2	16µM*	23µM*	-24	?	?	?
CCOc1ccc(C2C(C(=O)Nc3ccc(OC)cc3)=C(C)Nc3nc(SCc4ccc(Cl)cc4)nn32)cc1 (stereo unspecified)	-23%	-1%	.	.	.	.
COc1ccc(CCNC(=O)CSc2nnc(CNC(=O)c3cc(OC)c(OC)c(OC)c3)o2)cc1OC	30%	4%	43	18%	8%	2%
COCCCNC(=O)C[C@@H]1C[C@@]2(C(=O)OC)CC(C)(C)CC=C2N(Cc2ccc3c(c2)OCO3)C1=O	?	13%	-18	-1%	-2%	.
COc1ccc(C(=O)N2CCN(c3c(C)cccc3C)CC2)cc1OC	?	23µM*	24	-2%	-6%	-1%
COc1ccccc1CN1CCN(C2CCN(C(=O)NC(C)C)CC2)C(=O)C1=O	0%	-11%	.	.	.	.
Cc1cccc(Cc2c(C)nc3nc(SCC(=O)NC4CCCCC4)nn3c2C)c1	-4%	-29%	.	.	.	.
O=C(CN1CCN(c2ccc(F)cc2)CC1)N1CCC(Cc2ccccc2)CC1	?	?	-52*	0%	0%	-13%
O=C(Nc1ccc(Cl)cc1)c1ccc(-n2cncn2)c([N+](=O)[O-])c1	16µM*	?	0	22%	0%	-16%
CN(C)C(=S)N=c1ssc(=S)n1Cc1cccnc1	2.6µM*	1.8µM*	10	-9%	-14%	.
COCCCN(C(=O)CCOc1ccc(C)cc1)c1c(N)n(Cc2ccccc2)c(=O)[nH]c1=O	3%	2%	-5	-1%	-1%	7%
COCCn1c(CN2CCN(C(=O)c3ccco3)CC2)nc2c1c(=O)n(C)c(=O)n2C	16%	-14%	-2	-2%	0%	9%
COc1ccc(/C=C/c2nc3cc(-c4ccccc4)ccc3o2)cc1O	9.2µM*	9.2µM*	-18	?	?	?
Cc1cccc(OCC(=O)Nc2ccc3c(c2)nc(CCN2CCN(c4ccccn4)CC2)n3C)c1	18µM*	23µM*	?	-21%	?	15µM*
CC(C)NC(=O)c1cc(-c2cccs2)nc2ccccc12	0%	1%	-8	-4%	2%	-22%
COC(=O)c1ccc(OCCN2CCCCCC2)cc1	0%	23%	28	18%	20%	10%
